Data from the supplement of paper PMC6378613.

Compound: Cc1ccc(-c2ccc3c(ccc4sc5c(c43)NC[C@@H](C)NC5=O)n2)cn1
Test: kinase activity remaining relative to vehicle control; higher = less inhibition
Experimental: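 In vitro radiometric kinase profiling of the MK2 inhibitor PF-3644022 at 0.1, 1 and 10 µM against a panel of kinases (MRC International Centre for Kinase Profiling, Dundee). Read-out is % kinase activity remaining relative to the vehicle control, mean of n=2.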

Sequence of UniProt P27448 (P27448 whole entry, looked up): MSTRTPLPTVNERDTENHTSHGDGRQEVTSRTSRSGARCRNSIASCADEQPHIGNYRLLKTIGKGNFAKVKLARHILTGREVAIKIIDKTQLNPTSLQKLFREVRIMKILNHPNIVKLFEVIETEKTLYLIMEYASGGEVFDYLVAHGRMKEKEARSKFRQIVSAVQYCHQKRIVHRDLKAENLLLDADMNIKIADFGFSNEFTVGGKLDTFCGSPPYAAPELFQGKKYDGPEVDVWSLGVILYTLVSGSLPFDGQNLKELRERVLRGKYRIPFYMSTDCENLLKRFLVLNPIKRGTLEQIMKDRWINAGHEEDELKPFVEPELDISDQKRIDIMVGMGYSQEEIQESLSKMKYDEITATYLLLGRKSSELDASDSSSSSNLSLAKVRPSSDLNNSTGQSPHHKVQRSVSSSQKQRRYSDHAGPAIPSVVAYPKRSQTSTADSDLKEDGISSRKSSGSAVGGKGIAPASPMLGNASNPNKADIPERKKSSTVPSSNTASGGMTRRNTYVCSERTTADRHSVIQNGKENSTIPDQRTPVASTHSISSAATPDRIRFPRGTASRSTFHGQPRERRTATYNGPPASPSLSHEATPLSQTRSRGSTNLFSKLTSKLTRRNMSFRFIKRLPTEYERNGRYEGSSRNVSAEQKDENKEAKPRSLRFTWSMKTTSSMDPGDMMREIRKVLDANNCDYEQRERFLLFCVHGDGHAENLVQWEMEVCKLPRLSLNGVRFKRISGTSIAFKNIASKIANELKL
Sequence of UniProt P11309 (P11309 whole entry, looked up): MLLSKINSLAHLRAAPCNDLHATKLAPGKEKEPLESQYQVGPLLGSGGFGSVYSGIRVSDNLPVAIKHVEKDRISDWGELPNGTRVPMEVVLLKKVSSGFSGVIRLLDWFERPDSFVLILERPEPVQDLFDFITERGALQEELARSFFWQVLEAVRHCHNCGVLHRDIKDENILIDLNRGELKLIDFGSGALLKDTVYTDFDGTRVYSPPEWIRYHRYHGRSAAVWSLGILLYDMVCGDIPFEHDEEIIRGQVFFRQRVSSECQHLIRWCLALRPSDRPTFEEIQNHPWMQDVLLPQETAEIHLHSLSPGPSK
Sequence of UniProt Q8IYT8 (Q8IYT8 whole entry, looked up): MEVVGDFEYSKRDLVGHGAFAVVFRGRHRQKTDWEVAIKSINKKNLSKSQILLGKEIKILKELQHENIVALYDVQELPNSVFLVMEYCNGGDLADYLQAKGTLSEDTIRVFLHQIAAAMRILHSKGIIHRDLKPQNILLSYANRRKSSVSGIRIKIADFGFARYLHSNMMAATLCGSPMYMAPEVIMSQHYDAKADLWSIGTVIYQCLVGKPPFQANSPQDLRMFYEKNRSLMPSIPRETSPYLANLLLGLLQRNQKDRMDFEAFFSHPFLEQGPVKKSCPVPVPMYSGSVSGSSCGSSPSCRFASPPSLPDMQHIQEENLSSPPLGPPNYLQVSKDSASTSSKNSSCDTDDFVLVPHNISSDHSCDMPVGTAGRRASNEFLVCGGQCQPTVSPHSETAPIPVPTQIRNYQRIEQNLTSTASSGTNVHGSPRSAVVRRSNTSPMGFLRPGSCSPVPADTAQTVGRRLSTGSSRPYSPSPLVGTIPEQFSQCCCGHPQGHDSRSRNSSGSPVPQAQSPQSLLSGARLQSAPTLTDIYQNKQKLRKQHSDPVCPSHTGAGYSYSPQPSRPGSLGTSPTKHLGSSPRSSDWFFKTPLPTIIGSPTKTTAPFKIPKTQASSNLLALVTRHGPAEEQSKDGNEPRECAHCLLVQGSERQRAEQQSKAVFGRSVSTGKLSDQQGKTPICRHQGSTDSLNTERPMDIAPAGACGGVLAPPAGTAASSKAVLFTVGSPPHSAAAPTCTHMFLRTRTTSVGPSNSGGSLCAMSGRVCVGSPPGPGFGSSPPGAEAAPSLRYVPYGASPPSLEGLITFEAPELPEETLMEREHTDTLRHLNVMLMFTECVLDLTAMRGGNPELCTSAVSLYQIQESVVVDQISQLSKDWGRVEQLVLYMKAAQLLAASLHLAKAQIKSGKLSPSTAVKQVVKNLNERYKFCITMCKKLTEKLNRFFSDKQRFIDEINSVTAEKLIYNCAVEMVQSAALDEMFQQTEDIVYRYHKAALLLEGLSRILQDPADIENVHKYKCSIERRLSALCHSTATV
Sequence of UniProt P51617 (P51617 whole entry, looked up): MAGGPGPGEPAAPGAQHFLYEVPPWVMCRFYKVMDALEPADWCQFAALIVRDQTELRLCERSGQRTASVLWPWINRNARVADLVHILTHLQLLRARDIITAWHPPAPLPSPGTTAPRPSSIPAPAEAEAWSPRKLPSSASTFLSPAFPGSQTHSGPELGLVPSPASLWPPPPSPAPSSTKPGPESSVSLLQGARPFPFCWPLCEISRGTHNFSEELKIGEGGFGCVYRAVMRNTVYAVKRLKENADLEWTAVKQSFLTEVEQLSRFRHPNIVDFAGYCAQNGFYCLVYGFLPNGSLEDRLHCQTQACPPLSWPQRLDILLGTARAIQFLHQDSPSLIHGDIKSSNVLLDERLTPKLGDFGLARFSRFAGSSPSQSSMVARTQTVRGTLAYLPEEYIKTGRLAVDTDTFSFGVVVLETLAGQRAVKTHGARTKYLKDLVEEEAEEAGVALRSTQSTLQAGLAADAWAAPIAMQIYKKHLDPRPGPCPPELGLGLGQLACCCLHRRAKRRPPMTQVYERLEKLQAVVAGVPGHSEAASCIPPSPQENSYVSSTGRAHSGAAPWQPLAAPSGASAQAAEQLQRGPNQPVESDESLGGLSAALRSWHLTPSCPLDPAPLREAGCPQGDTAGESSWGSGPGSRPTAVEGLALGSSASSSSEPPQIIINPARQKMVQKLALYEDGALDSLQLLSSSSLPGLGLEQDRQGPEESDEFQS
Sequence of UniProt P41240 (P41240 whole entry, looked up): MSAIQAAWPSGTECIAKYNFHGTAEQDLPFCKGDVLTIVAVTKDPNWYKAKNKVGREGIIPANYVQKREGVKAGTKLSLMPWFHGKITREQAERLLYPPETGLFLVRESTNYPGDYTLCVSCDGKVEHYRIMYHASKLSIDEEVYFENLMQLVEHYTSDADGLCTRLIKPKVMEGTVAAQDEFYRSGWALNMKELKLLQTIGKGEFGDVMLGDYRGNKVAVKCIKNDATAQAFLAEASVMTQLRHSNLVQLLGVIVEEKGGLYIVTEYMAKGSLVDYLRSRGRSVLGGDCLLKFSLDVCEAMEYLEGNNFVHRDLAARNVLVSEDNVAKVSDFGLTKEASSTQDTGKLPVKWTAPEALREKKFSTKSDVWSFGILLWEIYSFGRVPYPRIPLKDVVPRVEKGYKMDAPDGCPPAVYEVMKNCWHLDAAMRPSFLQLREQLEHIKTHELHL
Sequence of UniProt P12931 (P12931 whole entry, looked up): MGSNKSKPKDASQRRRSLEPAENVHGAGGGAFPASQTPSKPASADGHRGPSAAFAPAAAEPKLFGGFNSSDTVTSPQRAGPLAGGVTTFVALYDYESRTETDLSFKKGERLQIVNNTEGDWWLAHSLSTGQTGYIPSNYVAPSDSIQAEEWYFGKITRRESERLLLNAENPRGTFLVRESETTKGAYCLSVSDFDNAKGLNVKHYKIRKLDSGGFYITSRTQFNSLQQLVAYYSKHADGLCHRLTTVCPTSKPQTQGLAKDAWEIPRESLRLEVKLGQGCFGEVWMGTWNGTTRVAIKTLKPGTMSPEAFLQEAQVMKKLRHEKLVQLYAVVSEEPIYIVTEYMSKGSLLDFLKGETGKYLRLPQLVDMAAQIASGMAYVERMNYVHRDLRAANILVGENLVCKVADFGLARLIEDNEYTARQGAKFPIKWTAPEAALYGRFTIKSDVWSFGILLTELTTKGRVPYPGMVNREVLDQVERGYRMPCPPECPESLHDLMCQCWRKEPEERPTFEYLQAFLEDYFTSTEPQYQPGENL
Sequence of UniProt Q13177 (Q13177 whole entry, looked up): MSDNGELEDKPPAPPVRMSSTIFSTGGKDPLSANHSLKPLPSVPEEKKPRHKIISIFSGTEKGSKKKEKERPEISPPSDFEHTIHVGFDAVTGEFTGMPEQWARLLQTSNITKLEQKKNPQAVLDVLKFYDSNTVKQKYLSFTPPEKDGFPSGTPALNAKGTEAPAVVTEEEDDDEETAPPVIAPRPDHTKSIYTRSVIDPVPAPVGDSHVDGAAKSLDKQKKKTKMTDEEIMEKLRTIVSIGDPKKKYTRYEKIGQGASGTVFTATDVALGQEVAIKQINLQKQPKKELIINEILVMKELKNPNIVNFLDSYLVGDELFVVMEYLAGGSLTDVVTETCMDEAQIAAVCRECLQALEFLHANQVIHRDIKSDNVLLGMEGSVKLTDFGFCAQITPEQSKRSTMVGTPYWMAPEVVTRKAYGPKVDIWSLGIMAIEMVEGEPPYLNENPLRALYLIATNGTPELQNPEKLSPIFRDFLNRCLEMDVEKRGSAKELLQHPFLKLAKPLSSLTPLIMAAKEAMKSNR

Target | kinase activity remaining (inhibitor concentration 0.1 µM) [%] | kinase activity remaining (inhibitor concentration 1 µM) [%] | kinase activity remaining (inhibitor concentration 10 µM) [%]
IRAK1 (UniProt P51617) | 104 | 77 | 27
PAK4 (UniProt O96013) | 103 | 88 | 82
PAK2 (UniProt Q13177) | 102 | 103 | 93
ULK2 (UniProt Q8IYT8) | 109 | 121 | 54
PKC alpha | 101 | 113 | 90
MARK3 (UniProt P27448) | 113 | 115 | 110
p38 gamma MAPK | 108 | 115 | 97
CHK2 (UniProt O96017) | 112 | 51 | 9
SYK (UniProt P43405) | 94 | 98 | 82
CSK (UniProt P41240) | 117 | 111 | 106
PIM3 (UniProt Q86V86) | 55 | 18 | 3
PIM1 (UniProt P11309) | 93 | 58 | 17
Src (UniProt P12931) | 110 | 116 | 100
Aurora A | 126 | 102 | 84
